Screens as filed in PubChem.
SARS PLpro yeast: inhibitors of SARS-CoV papain-like protease in yeast. S. cerevisiae expressing SARS-CoV PLpro, growth rescue. Potency, µM (top dose mostly 32.9 µM), actives largely listed as activators. 0.19% of 330,000 active. AID 485353; calls by dose curve; further: nearly all actives have a fitted effect of over 55% in size
Pf growth 48h: P. falciparum growth inhibition at 48 hours (one generation); Potency, µM (top dose mostly 28.7 µM), hits mostly inhibitors; 5.9% of 310,000 active; AID 504832; P. falciparum luciferase growth in erythrocytes, 48 h
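Firefly luciferase activity from engineered P. falciparum reports growth; inhibitors lower the luminescent signal. Cultures contained 2% hematocrit erythrocytes at 0.1% final parasitemia.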
HCMV inh: inhibitors of human cytomegalovirus | HFF cells, HCMV-luciferase reporter, 72 h; hits give low values | activity change, negative = inhibition, % at 57.5 µM | 4.5% of 410,000 active | AID 1259415; in the data active means activity change below about -60%; inconclusive means no clear call, values can overlap the other calls; inactive means above about -39%
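Steps: HFFs plated, 16 h 37C; compounds added; HCMV-luciferase added to MOI 1 PFU/cell; 72 h 37C; OneGlo reagent, 5 min room temperature; luminescence read, normalized to controls.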
HCV inh: HCV inhibition | Huh7.5.1 HCVcc-Cre infection, luciferase reporter, 44 h | Potency, µM (highest dose often 41.8 µM), usual class: inhibitors | 3.4% of 340,000 active | AID 651820
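Cells seeded at 1,000/well and cultured 4 h, then compounds added followed by HCVcc-Cre virus (~0.5 moi). After 44 h further culture, luciferase substrate was added, plates held 15 min at room temperature, and luminescence read for 15 sec.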
Sm TGR block: inhibitors of Schistosoma mansoni thioredoxin glutathione reductase; Potency, µM (highest dose often 114 µM), usual class: inhibitors; purified TGR, DTNB reduction, TNB absorbance 405 nm; Q962Y6; 3% of 360,000 active; AID 485364; further: nearly all actives have a fitted effect of over 60% in size
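TGR 20 nM + NADPH 100 uM (dispensed conc.), cpd preinc 15 min RT; start with NADPH (500 uM addition) then DTNB (15 mM addition). Kinetic TNB absorbance, 405 nm filter. Four-parameter Hill fit across titration.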
Pf growth 96h: P. falciparum growth inhibition at 96 hour, primary screen for plastid delayed-death inhibitors | Potency, µM (series often up to 28.7 µM), hits mostly inhibitors | P. falciparum luciferase reporter growth, 96 h | 6.9% of 320,000 active | AID 504834
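Luminescence readout: decreased luciferase signal marks inhibited growth of reporter-expressing P. falciparum in infected red cells (2% hematocrit, 0.05% parasitemia final), exposed to compound two generations (96 h, 37 C, 5% CO2).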
Hits are given with their value; ! = repeats disagree; [ ] = dose if it differs, or a comment. Most compounds without a hit are left out; they make up all but 15% or so of the library. Unless noted, the call rests on the fitted dose curve; in most records, active means well fitted curve in the direction sought with a large enough effect; inconclusive means small, poorly fitted or top-dose-only effect, or another doubt; inactive means no such curve, though single readings can be large; an effect the other way counts as inactive or inconclusive.

For CC(C)(C)c1ccc(C(=O)Nc2ccc(C(=O)NCc3cccnc3)cc2)cc1 the results were SARS PLpro yeast inactive, Pf growth 48h 6.6µM, HCMV inh inactive, HCV inh inconclusive, Sm TGR block inactive and Pf growth 96h inactive.
COc1ccc(C(=O)N/N=C(\C)CC(=O)Nc2cccc(C(F)(F)F)c2)cc1 was read as SARS PLpro yeast inactive, Pf growth 48h inactive, HCMV inh inactive, HCV inh inactive, Sm TGR block inactive and Pf growth 96h inactive.
For N#Cc1c(Nc2ccccc2)sc(C(=O)C2CC2)c1N the results were SARS PLpro yeast inactive, Pf growth 48h inactive, HCMV inh inactive, HCV inh inactive, Sm TGR block inactive and Pf growth 96h inactive.
Screening CCn1c(SCC(=O)c2ccc3ccccc3c2)nnc1-c1ccco1 returned SARS PLpro yeast inactive, Pf growth 48h inconclusive, HCMV inh inactive, HCV inh inactive and Sm TGR block 32µM.
For N#C/C(=C\c1ccc(N2CCOCC2)o1)c1nc2ccccc2[nH]1 the results were SARS PLpro yeast inactive, Pf growth 48h inactive, HCMV inh inactive, HCV inh inconclusive, Sm TGR block inconclusive and Pf growth 96h inactive.
Screening COC(=O)c1ccc(S(=O)(=O)c2ccc([N+](=O)[O-])cc2)cc1 returned SARS PLpro yeast inactive, Pf growth 48h inactive, HCMV inh inactive, HCV inh inactive, Sm TGR block inactive and Pf growth 96h inactive.
Screening CCCC(C(=O)NC1CCCC1)N(C(=O)c1snc(C(N)=O)c1N)c1ccc(F)cc1 (stereo unspecified) returned SARS PLpro yeast inactive, Pf growth 48h inconclusive, HCMV inh inactive, HCV inh inactive, Sm TGR block inactive and Pf growth 96h inactive.
Screening COc1ccccc1/C=C/C=C1\Oc2c(ccc(O)c2CN2CCN(CCO)CC2)C1=O returned SARS PLpro yeast inactive, Pf growth 48h inactive, HCMV inh -93.4, HCV inh inactive, Sm TGR block inconclusive and Pf growth 96h inconclusive.
For O=c1[nH]c(=S)n(CCC2=CCCCC2)c(O)c1C=NCc1cccnc1 the results were SARS PLpro yeast inactive, Pf growth 48h inactive, HCMV inh inactive, HCV inh inactive and Sm TGR block inactive.
COc1cccc(CNC(=O)c2c(O)nc3ccccn3c2=O)c1 was read as HCMV inh inactive and Sm TGR block inactive.
`Cc1nnc(NC(=O)NC(C)N2C(=O)C3C4C=CC(C4)C3C2=O)s1` (stereo unspecified) gave SARS PLpro yeast inactive, Pf growth 48h 2.6µM, HCMV inh inactive, HCV inh inactive, Sm TGR block inactive and Pf growth 96h inactive.
Screening CCC(C)NC(=O)c1cn(C)c(=O)c2cc(OC)c(OC)cc12 (stereo unspecified) returned SARS PLpro yeast inactive, Pf growth 48h inactive, HCMV inh inactive, HCV inh inconclusive, Sm TGR block inactive and Pf growth 96h 9.3µM.
COc1ccc(NC(=O)COC(=O)c2c(-c3ccccc3)noc2C)cc1 was read as SARS PLpro yeast inactive, Pf growth 48h inconclusive, HCMV inh inactive, HCV inh inconclusive, Sm TGR block inactive and Pf growth 96h 10µM.
For Cc1ccc(S(=O)(=O)c2cn(Cc3ccccc3Cl)c3ccc(F)cc3c2=O)cc1 the results were HCMV inh inactive and Sm TGR block inactive.
COc1ccccc1C(=O)Nc1c(C(=O)NC(C)(C)C)oc2ccccc12 was read as HCMV inh -71 and Sm TGR block inactive.
Screening CCSc1nnc(NC(=O)C(C(F)(F)F)C(F)(F)F)s1 returned SARS PLpro yeast inactive, Pf growth 48h inactive, HCMV inh inactive, HCV inh inactive, Sm TGR block 39.8µM and Pf growth 96h inconclusive.
`COc1cc([N+](=O)[O-])cc(/C=N/NC(=O)Cn2cncn2)c1O` gave SARS PLpro yeast inactive, Pf growth 48h inactive, HCMV inh inactive, HCV inh inactive, Sm TGR block inactive and Pf growth 96h inactive.
COc1ccc(OC)c(NC(=O)CSc2nc3nc(C)cc(C)n3n2)c1 was read as SARS PLpro yeast inactive, Pf growth 48h inconclusive, HCMV inh inactive, HCV inh inactive, Sm TGR block inactive and Pf growth 96h inconclusive.
CCOc1ccccc1NC(=O)c1ccc(NC(=O)c2ccco2)cc1 was read as SARS PLpro yeast inactive, Pf growth 48h 2.9µM, HCMV inh inconclusive, HCV inh 10µM, Sm TGR block inactive and Pf growth 96h inactive.
Screening O=C(Nc1ccc(S(=O)(=O)NC2=NCCCCC2)cc1)c1cccc(S(=O)(=O)N2CCOCC2)c1 returned SARS PLpro yeast inactive, HCMV inh inactive and HCV inh inactive.
O=C1Nc2ccc([N+](=O)[O-])cc2C1(O)N1CCCCC1 (stereo unspecified) was read as SARS PLpro yeast inactive, Pf growth 48h inactive, HCMV inh inactive, HCV inh inactive, Sm TGR block inactive and Pf growth 96h inconclusive.
Cc1ccc(/C=C2/C(=O)NC(=O)N(Cc3ccc(F)cc3)C2=O)o1 was read as SARS PLpro yeast inactive, Pf growth 48h inactive, HCMV inh inactive, Sm TGR block 20µM and Pf growth 96h inactive.
Cc1c(N=C2N=C(NC(=O)c3ccc(F)cc3)c3ccccc32)c(=O)n(-c2ccccc2)n1C was read as SARS PLpro yeast inactive, Pf growth 48h 7.4µM, HCMV inh inactive, HCV inh inactive, Sm TGR block inactive and Pf growth 96h inactive[5.75 µM].
`COc1ccc(N2CCN(CCCNS(=O)(=O)c3c(C)noc3/C=C/N(C)C)CC2)cc1` gave SARS PLpro yeast inactive, Pf growth 48h 2.9µM, HCV inh 7.9µM, Sm TGR block inactive and Pf growth 96h inconclusive.
`COc1cccc(NC(=O)C(c2ccccc2)N2CCN(CC(=O)N3CCOCC3)CC2)c1` (stereo unspecified) gave SARS PLpro yeast inactive, Pf growth 48h inconclusive, HCMV inh inactive, HCV inh inactive, Sm TGR block inactive and Pf growth 96h inconclusive.
Screening CCc1noc(C)c1C(=O)N1CCN(S(=O)(=O)c2c(C)c(C)cc(C)c2C)CC1 returned SARS PLpro yeast inactive, Pf growth 48h inactive, HCMV inh inactive, HCV inh inactive, Sm TGR block inactive and Pf growth 96h inactive.
COc1ccc(S(=O)(=O)N2CCOC2CNC(=O)C(=O)NCCc2c[nH]c3ccccc23)cc1C (stereo unspecified) was read as SARS PLpro yeast inactive, Pf growth 48h inconclusive, HCMV inh inactive, HCV inh 11.2µM, Sm TGR block inactive and Pf growth 96h 9.28µM.
For CCCCn1c(N)c(N(CC(C)C)C(=O)C2CCN(S(=O)(=O)c3ccc(C)c(C)c3)CC2)c(=O)[nH]c1=O the results were SARS PLpro yeast inactive, Pf growth 48h 2.6µM, HCMV inh inactive, HCV inh inactive, Sm TGR block inactive and Pf growth 96h 2.3µM.
Screening O=C(NCCCN1CCCC1=O)c1ccc(Cl)c(Cl)c1 returned SARS PLpro yeast inactive, Pf growth 48h inactive, HCMV inh inactive, HCV inh inactive, Sm TGR block inactive and Pf growth 96h inactive.
`CN1CCC(N(C)S(=O)(=O)c2ccc(NC(=O)COc3ccc(F)cc3Cl)cc2)CC1` gave SARS PLpro yeast inactive, Pf growth 48h inconclusive, HCMV inh inactive, HCV inh inconclusive, Sm TGR block inactive and Pf growth 96h inconclusive.
CCOC(=O)N/N=C\c1ccc([N+](=O)[O-])o1 was read as SARS PLpro yeast inactive, Pf growth 48h inconclusive, HCMV inh inconclusive, HCV inh inconclusive, Sm TGR block inactive and Pf growth 96h 8.3µM.
